Measured values published in PubChem BioAssay.

Test: small-molecule microarray binders of probe aShh, primary screen, biochemical, biotinylated probe, 635/667 nm fluorescence (AID 1114);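 also: probe is biotin-labelled aShh protein from a stem cell growth factor screen; measures binding of labelled protein to compounds printed on the slide; score merges feature fluorescence at 667 nm with signal-to-noise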
Conditions: higher = more signal

SMILES	composite z-score
COc1ccc([Si](C)(C)[C@@H]2[C@@H](CC(=O)N3Cc4ccccc4C[C@H]3CO)O[C@]3(C(=O)N(C)c4ccccc43)[C@H]2C)cc1	0.123
O=C(N1CCCCC1)[C@@]1(CCS(=O)(=O)c2ccccc2)COC(c2ccc(OCCCO)cc2)=N1	-0.0064
O=C1NC(=O)C2C1C=CC(C(O)CCc1ccccc1)N2Nc1ccc(Cl)cc1Cl (configuration not stated)	-0.0571
C=CCC(OC(C)=O)[C@@H]1[C@@H](N(Cc2cc3ccccc3o2)C(=O)c2ccc(-c3ccccc3)cc2)c2cc(OCCCO)ccc2N1C(=O)c1ccc2ccccc2c1 (some centres not stated)	0.0048
CCOC(=O)C[C@H]1[C@H](OC(=O)Cc2ccc3c(c2)OCO3)[C@@H](NC(=O)Cc2ccc(OC)cc2)c2cc(OCCCO)ccc2N1C(=O)c1ccc2ccccc2n1	0.23
COC(=O)c1c2oc(c1C(=O)OC)C(=O)N(Cc1ccccc1)Cc1cn(nn1)C[C@H](Cc1ccccc1)NC(=O)N[C@H](CO)CC2	-0.367
NC(N)=NCCCn1cc(CNC(=O)[C@@H](N)Cc2ccccc2)nn1	-0.0146
NC(=O)N1C(=O)C2C(C1=O)C1C=C(CCCO)C2C(c2cccs2)N1Cc1cccc(OC(F)(F)F)c1 (configuration not stated)	0.723
CCOC(=O)C[C@H]1[C@H](OC(=O)c2cc3ccccc3oc2=O)[C@@H](NC(=O)Cc2ccc(OC)cc2)c2cc(OCCCO)ccc2N1C(=O)c1ccc2ccccc2n1	-0.214
COCCOC(=O)N1C(=O)[C@@]2(c3cc(C#CC4=CCCCC4)ccc31)[C@H](c1ccc(OCCO)cc1)N1[C@H](c3ccccc3)[C@H](c3ccccc3)OC(=O)[C@H]1[C@@H]2C(=O)NC[C@H](O)c1ccccc1	0.107
COC(=O)c1nc2oc1CC[C@@H](CO)NC(=O)N(C)Cc1cnnn1C[C@H](Cc1ccccc1)NC2=O	-0.0035
CN1C(=O)C2C=CC(C(O)COCc3ccccc3)N(N(c3ccccc3)c3ccccc3)C2C1=O (configuration not stated)	0.204
COc1cc2c(cc1O)C(C)N(Cc1ccc([N+](=O)[O-])o1)CC2 (configuration not stated)	-0.153
C=CCOC(=O)[C@H]1[C@@H]2C(=O)O[C@@H](c3ccccc3)[C@@H](c3ccccc3)N2[C@@H](c2ccc(OCCOC(=O)[C@@H]3C[C@@H]4C(=O)N[C@@H](CCCCN(C)C)C(=O)N4[C@@H]3c3ccc(O)cc3)cc2)[C@]12C(=O)Nc1ccccc12	-0.0709
CCOC(=O)C1=C[C@@H](c2ccccc2)N(S(=O)(=O)c2ccc(C)cc2)[C@H]1c1ccccc1Cl	0.0121
C[N+](C)(C)CCCCCCNC(=O)[C@H]1C[C@H]2C(=O)NCC(=O)N2[C@H]1c1ccc(O)cc1	0.21
COc1cc(CO)cc(I)c1O[C@H]1C=C(C(=O)NCCO)C[C@@H](NCc2ccc(F)cc2)[C@@H]1O	0.0684
COC1OC[C@]2(C)[C@H]3C4=C(CN2C(=O)OC(C)(C)C)[C@H](C)C(CO)C(CO)C4CC[C@@H]13 (some centres not stated)	0.605
O=C1O[C@H](c2ccccc2)[C@H](c2ccccc2)N2[C@H]1[C@@H](C(=O)Nc1nc3ccccc3s1)[C@]1(C(=O)Nc3ccc(C#CCCO)cc31)[C@H]2c1ccc(O)cc1	-0.0035
C=CCC(OC(C)=O)[C@@H]1[C@@H](N(Cc2cc3ccccc3o2)C(=O)Cc2ccc(F)cc2)c2cc(OCCCO)ccc2N1C(=O)c1ccc2ccccc2c1 (some centres not stated)	0.179
OCCCC1=CC(c2ccc(CN3CCCC3)cc2)N(Cc2sc3ccccc3c2Cl)CC1 (configuration not stated)	0.0899
O=C1O[C@H](c2ccccc2)[C@H](c2ccccc2)N2[C@H]1[C@@H](C(=O)N1CCN(c3ncccn3)CC1)[C@]1(C(=O)Nc3ccc(C#CC4(O)CCCCCC4)cc31)[C@H]2c1ccc(OCCO)cc1	0.543
O=C1C2C=CC(C(O)c3ccc(Br)cc3)N(Nc3ccccc3F)C2C(=O)N1c1ccccc1 (configuration not stated)	-0.0626
COCCOC(=O)N1C(=O)[C@@]2(c3cc(C#CCC(C(=O)OC)C(=O)OC)ccc31)[C@H](C(=O)N1CCc3cc(OC)c(OC)cc3C1)[C@H]1C(=O)O[C@H](c3ccccc3)[C@H](c3ccccc3)N1[C@@H]2c1ccc(OCCO)cc1	-0.1
CC(CO)N1C(=O)[C@@H]2[C@H]3C(=O)OCC=C[C@H]3OC23C=CCN(CCN2CCOCC2)C(=O)[C@@H]13 (some centres not stated)	-0.309
C=C(COC)C(=O)CC[C@@H](OC(=O)c1cccnc1)c1ccc(OCCO)cc1	-0.237
COC(=O)[C@@]1(Cc2ccc(OC)cc2)[C@H]2c3cc(C(=O)N4CCCC4)n(Cc4cccc5ccccc45)c3C[C@H]2CN1C(=O)c1ccccc1	0.521
